Among the test systems are HCT-15 colon; HT29 colon; SNB-75 CNS; SNB-19 CNS; U251 CNS; PC-3 prostate; SK-MEL-5 melanoma; UACC-62 melanoma; LOX IMVI melanoma; SK-MEL-28 melanoma; SK-MEL-2 melanoma; EKVX NSCLC; SN12C renal; UO-31 renal; TK-10 renal; ACHN renal; CCRF-CEM leukemia; MOLT-4 leukemia; SR leukemia; A498 renal.
Holding throughout (experiment): NCI-60 one-dose screen, 48 h (100 = growth as untreated, 0 = no growth, -100 = all killed)
Common to all, as to conditions: 10 µM unless noted

This is part of a sample that, as a whole, favours compounds with a hit. Of some 83,000 tested, about 20% had one in any assay.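 For each line, cells grew in 96-well plates with the test compound present at a single concentration for 48 hours.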 Unmarked numbers belong to inactive results. Active and inactive are the calls of the source. The calls were made as follows: active = growth percent below 10; inactive = the rest.

`CC(C)Cc1cc(CNC(=O)C2[C@H]3CN(C(=O)c4ccccc4)C[C@@H]23)nn1-c1ccccc1` (some centres undefined): the growth in the test on HCT-15 colon is 99.3%; in the test on HT29 colon, 66.5%; with SNB-75 CNS, 105%; in the test with SNB-19 CNS it was 107%; with U251 CNS, 90.1%; with PC-3 prostate it was 90.8%. Also, the growth is 99% in the test on SK-MEL-5 melanoma; 88.2% in the test on UACC-62 melanoma; 91.9% in the test on LOX IMVI melanoma; 93.5% in the test with SK-MEL-28 melanoma; 83.8% with SK-MEL-2 melanoma; 92.8% in the test with EKVX NSCLC. The growth with SN12C renal is 99.1%; in the test with UO-31 renal, 74.9%; in the test on TK-10 renal, 73.2%; in the test on ACHN renal it was 92.2%; in the test on CCRF-CEM leukemia, 89.7%; in the test on MOLT-4 leukemia, 80.6%. Moreover, in the test with SR leukemia, the growth is 90.4%.

`CSc1nc(-c2ccc(F)cc2)c(C#N)c(N2CCOCC2)n1`: the growth with HCT-15 colon is 98.6%; in the test on HT29 colon, 92.3%; in the test on SNB-75 CNS, 73.8%; in the test on SNB-19 CNS, 92.9%; with U251 CNS it was 89.3%; in the test with PC-3 prostate it was 89.9%. Moreover, the growth in the test with SK-MEL-5 melanoma is 94.8%; with UACC-62 melanoma, 78.9%; with LOX IMVI melanoma it was 99.2%; with SK-MEL-28 melanoma it was 101%; in the test on SK-MEL-2 melanoma, 101%; in the test with EKVX NSCLC, 88.6%. Besides, the growth in the test with SN12C renal was 98.8%; in the test with UO-31 renal, 80.3%; in the test with TK-10 renal it was 104%; in the test with ACHN renal, 90.1%; in the test with CCRF-CEM leukemia, 81%; in the test with MOLT-4 leukemia, 86.5%. Also, the growth with SR leukemia is 85.9%.

With `C=C(C)[C@@H]1CC[C@]2(C(=O)OCCOCCOCC[P+](c3ccccc3)(c3ccccc3)c3ccccc3)CC[C@]3(C)[C@H](CC[C@@H]4[C@@]5(C)CC[C@H](OC(=O)C(Cl)Cl)C(C)(C)[C@@H]5CC[C@]43C)[C@@H]12`, the growth was 11.1% in the test on HCT-15 colon; 5.74% (active) in the test with HT29 colon; 8.83% (active) in the test on SNB-75 CNS; 17.6% in the test on SNB-19 CNS; -5.68% (active) in the test with U251 CNS; -23.4% (active) in the test on PC-3 prostate. Moreover, the growth in the test with SK-MEL-5 melanoma was -99.1% (active); in the test with UACC-62 melanoma it was -39.3% (active); in the test with LOX IMVI melanoma it was -91.3% (active); in the test with SK-MEL-28 melanoma it was -43.9% (active); in the test with SK-MEL-2 melanoma, -45.4% (active); in the test on EKVX NSCLC, -15.2% (active). In addition, the growth in the test with SN12C renal was -46.9% (active); with UO-31 renal it was -45.1% (active); with TK-10 renal it was 15.7%; in the test with ACHN renal it was -79.2% (active); with A498 renal, -28.3% (active); in the test on MOLT-4 leukemia it was -8.02% (active). Also, the growth with SR leukemia is -32% (active).

In the case of `OCCNc1nc(NCCO)nc(Nc2ccc(C3=NN(c4cc(Cl)cc(Cl)c4)C(c4ccc(Cl)cc4)C3)cc2)n1` (centres undefined), the growth in the test on HCT-15 colon was 5.12% (active); in the test with HT29 colon it was -46% (active); in the test on SNB-75 CNS, -6.43% (active); in the test on SNB-19 CNS, 15.8%; with U251 CNS, -47.8% (active); in the test with PC-3 prostate, -12.1% (active). In addition, the growth is 24.9% with SK-MEL-5 melanoma; 13.1% in the test with UACC-62 melanoma; -53.4% (active) in the test with LOX IMVI melanoma; -55.8% (active) in the test with SK-MEL-28 melanoma; 73.7% with SK-MEL-2 melanoma; 20.6% in the test on EKVX NSCLC. Also, the growth in the test with SN12C renal is 25.1%; in the test with UO-31 renal, 18.1%; in the test with TK-10 renal it was -2.42% (active); in the test on ACHN renal, 50.8%; with CCRF-CEM leukemia, 13.3%; in the test on MOLT-4 leukemia, 2.38% (active). Moreover, the growth in the test with SR leukemia is -29.5% (active).

With `[2H]c1cc2c(c([2H])c1F)/C(=C/c1[nH]c(C)c(C(=O)NCCN(CC)CC)c1C)C(=O)N2`, the growth in the test on HCT-15 colon was 29.9%; in the test with HT29 colon it was 19%; with SNB-75 CNS, 50.4%; with SNB-19 CNS, 85.4%; in the test with U251 CNS, 66.5%; with PC-3 prostate it was 28.3%. Besides, the growth in the test on SK-MEL-5 melanoma is 51%; with UACC-62 melanoma it was 67%; in the test on LOX IMVI melanoma it was 26.5%; with SK-MEL-28 melanoma, 64.7%; with SK-MEL-2 melanoma, 14.7%; with EKVX NSCLC, 44.7%. The growth was 24.4% with SN12C renal; 12.3% with UO-31 renal; 62.1% in the test on TK-10 renal; 25.4% in the test on ACHN renal; 69.5% in the test on CCRF-CEM leukemia; 20.3% in the test on MOLT-4 leukemia. For the same molecule, the growth with SR leukemia was 0.469% (active).

For `C#C[C@@]1(O)[C@@H](CO)O[C@@H](n2cc(F)c3c(N)ncnc32)[C@@H]1O`, the growth in the test with HCT-15 colon was -5.29% (active); in the test with HT29 colon, 5.9% (active); with SNB-75 CNS, -34.3% (active); in the test on SNB-19 CNS, 20.7%; in the test with U251 CNS, 8.64% (active); in the test with PC-3 prostate, 5.02% (active). Besides, the growth was -86.9% (active) with SK-MEL-5 melanoma; -51.9% (active) in the test on UACC-62 melanoma; -66.3% (active) in the test on LOX IMVI melanoma; 45.2% in the test on SK-MEL-28 melanoma; -1.11% (active) in the test on SK-MEL-2 melanoma; 1.34% (active) with EKVX NSCLC. The growth was 2.43% (active) in the test with SN12C renal; -15.5% (active) with UO-31 renal; 3.69% (active) in the test on TK-10 renal; -10.6% (active) in the test on ACHN renal; -76% (active) in the test with A498 renal; 4.47% (active) with MOLT-4 leukemia. In addition, the growth in the test on SR leukemia was 12.9%.

The values are drawn from PubChem BioAssay (NCI).
